The full list was thinned out, with hits kept by preference.
AMA1 RON2 block: inhibitors of Plasmodium falciparum AMA1-RON2 interaction; AlphaScreen AMA1-biotinylated RON2 peptide binding; Potency, µM (top dose mostly 58.2 µM), without a hit: at the top dose activity change, negative = inhibition, actives largely listed as inhibitors; 0.2% of 360,000 active; AID 720542;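 also: potency is read from the fitted curve at half-maximal effect; 0% = vehicle wells and -100% = peptide control; nearly all actives have a fitted effect of over 45% in size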
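AMA1 (3D7) with his tag at 25 nM final met compounds first, then biotinylated RON2 peptide at 25 nM; detection used donor plus acceptor beads, 10 µg/mL apiece, read by AlphaScreen after 30 min at room temperature.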
SARS PLpro yeast: SARS-CoV PLP inhibition in yeast. S. cerevisiae expressing SARS-CoV PLpro, growth rescue. 0.19% of 330,000 active. Potency, µM (top dose mostly 32.9 µM), for inactives: top-dose activity, positive = growth rescue, actives largely listed as activators; calls by dose curve; also: potency is read from the fitted curve at half-maximal effect; 0% is about no effect; nearly all actives have a fitted effect of over 55% in size
AmpC no deterg: blocks E. coli AmpC beta-lactamase in detergent-free assay; Potency, µM (highest dose often 57.1 µM), without a hit: at the top dose activity change, negative = inhibition, usual class: inhibitors; AID 485341; 0.52% of 330,000 active; P00811; AmpC nitrocefin hydrolysis, absorbance 480 nm, 0.0001% Triton;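 also: potency is read from the fitted curve at half-maximal effect; plate controls were no compound for no effect and no enzyme for full effect; nearly all actives have a fitted effect of over 20% in size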
Target sequence (P00811 whole entry, looked up): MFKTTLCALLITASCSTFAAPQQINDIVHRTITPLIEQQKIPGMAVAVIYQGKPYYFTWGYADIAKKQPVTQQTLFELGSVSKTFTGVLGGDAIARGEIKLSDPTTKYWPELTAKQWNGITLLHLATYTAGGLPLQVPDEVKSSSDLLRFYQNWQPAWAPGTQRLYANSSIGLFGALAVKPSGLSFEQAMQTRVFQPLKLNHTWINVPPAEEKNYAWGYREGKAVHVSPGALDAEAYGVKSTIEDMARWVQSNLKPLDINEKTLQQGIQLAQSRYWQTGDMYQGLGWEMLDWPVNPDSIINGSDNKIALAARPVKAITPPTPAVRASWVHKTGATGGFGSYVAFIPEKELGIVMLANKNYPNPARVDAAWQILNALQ
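20 mM phosphate pH 7.0 + 0.01% (detergent screen) or 0.0001% Triton X-100; 5.3 nM AmpC reagent; cpd preinc 15 min RT; nitrocefin (800 uM stock) to start; A480 q20 s × 4 min; Activity was normalised to no-enzyme and no-compound control wells.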
Cycloheximide cs: counter-screen hit for Shiga toxin inhibitors, cycloheximide; max response, %; AID 2314; 12% of 300,000 active; cell reporter, cycloheximide protein synthesis inhibition counterscreen; in the data active = max response mostly above about 13%, no sharp cut-off; inactive = mostly below about 14%; also: read at 38.3 µM for the half of the compounds with a filed dose; 0% is about no effect
Shiga toxin inh: inhibitors of Shiga toxin in Vero cells; 9.2% of 290,000 active; inhibition, % at 38.7 µM; Vero cells, Shiga toxin protein synthesis inhibition reporter; in the data active = inhibition mostly above about 28%, no sharp cut-off; inactive = mostly below about 43%; also: 0% is about no effect
AmpC inh detg: blocks E. coli AmpC beta-lactamase in detergent assay. AmpC hydrolysis of nitrocefin, absorbance 480 nm, 0.01% Triton. Potency, µM (doses to about 114 µM), for the others: at the highest dose activity change, negative = inhibition, hits mostly inhibitors. 0.041% of 370,000 active. AID 485294;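 also: potency is read from the fitted curve at half-maximal effect; 0% = no-compound wells and -100% = no-enzyme wells; nearly all actives have a fitted effect of over 25% in size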
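20 mM phosphate pH 7.0 + 0.01% (detergent screen) or 0.0001% Triton X-100; 5.3 nM AmpC reagent; cpd preinc 15 min RT; nitrocefin (800 uM stock) to start; A480 q20 s × 4 min; Activity was normalised to no-enzyme and no-compound control wells.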
An asterisk follows results filed as active; ? = inconclusive; · = no result given; [ ] = another dose, or the depositor's remark. Unless noted, calls follow the shape of the dose curve; as a rule, active = well fitted curve in the direction sought with a large enough effect; inconclusive = small, poorly fitted or top-dose-only effect, or another doubt; inactive = no such curve, though single readings can be large; an effect the other way counts as inactive or inconclusive.

SMILES	AMA1 RON2 block	SARS PLpro yeast	AmpC no deterg	Cycloheximide cs	Shiga toxin inh	AmpC inh detg
Cc1cc(NC(=O)CCSc2ccccc2)ccc1Br	57%	-50%	-28%	87*	21	1%
O=C(O)/C=C\C(=O)Nc1ccc(Oc2ccc(Br)cc2)cc1	6%	-3%	-47%	-1	30	-1%
Cc1cccc(C)c1NC(=O)c1c(C)oc2c1C1=NCCN1C=N2	·	·	·	·	·	23%
Cc1ccc(SCC(=O)OC(C)C(=O)NC2(C#N)CCCCC2)cc1 (stereo not given)	-12%	1%	-5%	·	·	0%
C=CCn1c(=O)/c(=C2/Sc3cc(OC)ccc3N2C)s/c1=C1\C(=O)N(CC)C(=S)N1C	·	-1%	-9%	21*	53*	?
Cc1cc(C)c2nc(N3CCC(C(=O)NCCCN4CCCCC4)CC3)sc2c1	-8%	10%	96%	5	18	?
Cc1cccc(Nc2nc(N)nc(CSc3nccc(C)n3)n2)c1	-3%	3%	-22%	6	49	?
c1ccc2c(c1)Oc1cccc3cccc-2c13	198%	0%	-18%	12*	25*	2%
COc1cc(/C=N/NC(=O)c2ccncc2)ccc1OCC(=O)Nc1cccc([N+](=O)[O-])c1	0%	2%	-13%	1	-6	-5%
Cc1cc(C)nc(Nc2ncc(O)n2-c2ccc(C)c(C)c2)n1	55%	3%	-9%	-6	22	0%
COc1ccc(Nc2ncnc3sc(-c4ccccc4)cc23)cc1	8%	-8%	-45%	-6	-27	-4%
CCOC(=O)c1ccc(-c2cccc(C(F)(F)F)c2)nc1C	36%	3%	-13%	17*	37	4%
COc1ccc(-c2cc(C(=O)Nc3ccccc3)on2)cc1	-20%	0%	-8%	19*	124*	7%
CCN(CC)CCSc1nnc2c3cc(C)ccc3n(Cc3ccccc3)c2n1	-18%	-4%	40%	1	-8	1%
COc1ccc(-c2cc(=NCCCCCC(=O)O)c3cc(C)ccc3o2)cc1	2%	6%	18%	12	5	7%
CCOC(=O)c1nc2ccccc2c(=O)[nH]1	17%	-4%	-12%	37*	54*	4%
Cc1cc(C)c(Cn2cnc(-c3ccc([N+](=O)[O-])cc3)c2)c(C)c1	0%	5%	-22%	-1	12	0%
COC(=O)c1c(C)[nH]c(C(=O)/C=C/c2ccccc2)c1C	-11%	-8%	-19%	43*	89*	-6%
CC(C)COc1cccc(C(=O)NNC(=O)C2COc3ccccc3O2)c1 (stereo not given)	145%	-1%	-21%	-1	-4	?
Cc1nn(Cc2ccc(Cl)cc2Cl)c(Cl)c1/C=N/NC(=O)CNc1cccc(C(F)(F)F)c1	·	2%	-15%	-3	-6	-12%
O=C(NCCN1CCOCC1)c1sc2cc(Cl)ccc2c1Cl	3%	-3%	99%	17*	45*	-12%
CCCCCCN(C(=O)CCCCCN1C(=O)NC(c2ccc([N+](=O)[O-])cc2)C(C(=O)OCc2ccccc2)=C1C)C(C(=O)NCCCC)c1ccc(OCC(=O)OC)c(C(=O)OC)c1 (stereo not given)	·	1%	55%	1	-4	3%
Cc1ccc(C(=O)NCC(=O)N2CCCCCC2)cc1	-6%	28%	2%	50*	46*	1%
C/C(=N/NC(=O)c1cccs1)c1ccc(NC(=O)COc2ccc(Cl)cc2)cc1	14%	17%	-21%	36*	79*	?
c1ccn(-c2ccc(-c3ccn[nH]3)cc2)c1	-9%	-3%	-21%	37*	91*	-12%
SMILES	AMA1 RON2 block	SARS PLpro yeast	AmpC no deterg	Cycloheximide cs	Shiga toxin inh	AmpC inh detg
COc1ccc(CC(=O)NC(C)c2nnc(SCC(=O)c3ccc(OC)cc3)n2C)cc1 (stereo not given)	14%	1%	55%	-1	3	-6%
O=C(COc1cccc2c1CCNC2=O)Nc1ccc(Cl)cc1	0%	6%	-11%	·	·	-12%
Cc1cc(C)nc(N/N=C/c2ccccc2OCc2ccccc2)n1	38%	-12%	-49%	12*	33	-5%
COc1cc(OC)c(OC)cc1/C=C/c1nc2cc3ccccc3cc2c(=O)n1-c1ccc(F)cc1F	·	·	·	·	·	-3%
COc1ccc(N2C(=O)c3ccccc3NC23CCC(C)CC3)cc1 (stereo not given)	10%	7%	-35%	32*	54	?
CC(C)N1CCN(c2ccncc2S(=O)(=O)N2CCOCC2)CC1	-1%	0%	-20%	-1	-6	-11%
Cn1nc(C(F)(F)F)c(C(=O)Nc2ccc(F)cc2F)c1Cl	11%	-3%	-13%	-1	-25	2%
CCOc1cc(/C=N/O)ccc1OCc1ccc(F)cc1	-1%	-13%	-4%	10	65*	-8%
O=C(Nc1nc(-c2ccccc2)cs1)C1c2ccccc2Oc2ccccc21	0%	5%	0.18µM*	7	13	5%
CC(=O)Oc1cccc(C(=O)Nc2ccc(NC(=O)c3cccs3)cc2)c1	-3%	3%	-1%	42*	163*	-3%
CCCC(=O)Nc1ccc(C(=O)NCc2ccccc2Cl)cc1	-13%	4%	-32%	9	14	-1%
O=C(Nc1nnc(C(F)(F)F)s1)c1cccnc1	-7%	-7%	-13%	39*	65*	-5%
CCCCC(=O)Nc1ccc2oc(-c3ccncc3)nc2c1	-9%	-6%	-7%	13*	39*	0%
COc1ccc(-c2cc(C(F)(F)F)n3nc(C)cc3n2)cc1	44%	3%	-7%	-3	-7	-12%
COC(=O)c1ccccc1OCCCCN1CC(C)OC(C)C1 (stereo not given)	-5%	5%	-26%	1	-6	7%
COc1ccccc1C(=O)Nc1nnc(-c2ccccc2)s1	-6%	-11%	119%	35*	·	?
COc1ccccc1NC(=S)NNC(=O)c1c(Cl)c(C)nn1C	3%	-3%	-25%	10	43*	?
CCC(=O)c1ccc(/C=C/c2nc3ccccc3n2C)o1	16%	-10%	-9%	30*	67*	10%
Cc1ccc(Cl)c(NC(=O)COC(=O)c2ccccc2C(=O)c2ccc(Cl)c([N+](=O)[O-])c2)c1Cl	0%	-3%	20µM*	-1	-10	1%
COc1ccccc1Nc1nc(N)nc(-c2oc3ccccc3c2C)n1	5%	5%	-15%	0	36	-5%
O=C(O)Cc1ccc(C(=O)c2ccc(Cl)cc2Cl)s1	8%	1%	-43%	19	15	0%
Cc1ccc2nc(NC(=O)[C@H](C)N3C(=O)C4CC=CCC4C3=O)sc2c1 (stereo not given in full)	-6%	1%	-26%[11.4 µM]	33*	37*	3%
O=c1c(-c2c(O)cc(O)c3c(=O)cc(-c4ccc(O)cc4)oc23)c(-c2ccc(O)cc2)oc2cc(O)cc(O)c12	-30%	19%	20µM*	-3	-6	2%
